SKKanGAS inh – SKKanGAS growth inhibition | S. pyogenes SKKanGAS, kanamycin growth, BacTiter-Glo, 6 h | inhibition, % at 7.5 µM | hit rate 1.3% among 300,000;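 active means mean replicate score, as percent of positive control median, at least 50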;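 further: strain carries kanamycin resistance gene driven by streptokinase promoter and grows in 40 µg/ml kanamycin; loss of luminescence reflects streptokinase promoter inhibition or plain growth inhibition; 0% = median of DMSO wells and 100% = positive control at its reference dose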
NALP1 inh – NALP1 inhibition | S. cerevisiae NALP1/ASC/caspase-1 growth, X-gal OD620, 72 h | inhibition, % at 10 µM | hit rate 0.61% among 280,000 | AID 2071; in the data active means inhibition mostly above about 24%, no sharp cut-off; inactive means mostly below about 32%
tim23-1 inh – tim23-1 yeast growth inhibition | hit rate 1.3% among 330,000 | inhibition, % at 20 µM | S. cerevisiae tim23-1 growth, BacTiter-Glo luminescence, 24 h;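 active means growth inhibition of the mutant yeast at or above 50%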;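 further: temperature-sensitive mutant grown at 25 °C; plate controls were DMSO-treated mutant yeast for no effect and medium wells lacking yeast for full effect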
PfHsp90 set2 – reduces growth (ATP signal) of yeast expressing P. falciparum Hsp90 | inhibition, % at 9.4 µM | AID 504621 | hit rate 0.32% among 310,000 | S. cerevisiae expressing PfHsp90, BacTiter-Glo ATP, 48 h; yeast lacking PDR1 and PDR3 efflux regulators;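 active means every replicate shows inhibition above about 80%, whatever the replicate mean, limit read from the data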;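 further: 0% = DMSO neutral controls and 100% = 20 µM radicicol positive controls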
TIM10 inh – inhibits growth of TIM10 yeast strain; inhibition, % at 10 µM; hit rate 1.4% among 330,000; AID 463195; S. cerevisiae TIM10 strain growth, BacTiter-Glo luminescence, 24 h;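 active means inhibition of 40% or more at the single tested concentration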;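 further: wild-type TIM10 isogenic control strain grown at permissive 25 °C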
tim10-1 inh – growth inhibitors of tim10-1 mutant yeast | S. cerevisiae tim10-1 ts strain growth, BacTiter-Glo, 24 h | hit rate 2.2% among 330,000 | AID 463190 | inhibition, % at 20 µM;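 active means inhibition of at least 40%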;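 further: mutant grown at 25 °C; 0% = DMSO wells with yeast and 100% = wells holding no yeast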
tim10-1 conf – tim10-1 yeast growth inhibition, confirmed. inhibition, % at 20 µM. hit rate 56% among 7,400. shares compounds with tim10-1 inh. S. cerevisiae tim10-1 ts strain growth, BacTiter-Glo, 24 h. AID 463213;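 active means inhibition of yeast growth at or above a set limit in either of two repeat tests at 20 µM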;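 further: tim10-1 mutant grown at permissive 25 °C to find synthetic lethal compounds; 0% = DMSO yeast wells and 100% = medium wells without yeast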
* hit, by the source's call; ? = inconclusive; · = no result given. Compounds with a hit are over-represented: about 4.8% of the library has one in this group of screens.

SMILES | SKKanGAS inh | NALP1 inh | tim23-1 inh | PfHsp90 set2 | TIM10 inh | tim10-1 inh | tim10-1 conf
Cn1c(SCC(=O)N2CCCC2)nc2ccccc21 | -6 | 7 | -6 | -3 | -17 | -4 | ·
Cc1onc(-c2ccccc2Cl)c1C(=O)N1CCC(C)CC1 | 0 | 0 | 14 | -18 | -3 | 5 | ·
Cc1cc(C)c2sc(N(CCCN(C)C)C(=O)c3ccc(S(=O)(=O)N4CCc5ccccc5C4)cc3)nc2c1 | 10 | · | 1 | -17 | 3 | 3 | ·
CCC(=O)Nc1cccc(NC(=O)c2cc3ccccc3o2)c1 | -3 | -1 | -10 | 3 | -3 | -16 | ·
CN1CC(c2ccccc2)C2(SC(=S)N(Cc3ccco3)C2=O)C12C(=O)Nc1ccccc12 (stereo not drawn) | 13 | 12 | 19 | · | 13 | 44* | 16
COCCOC(=O)C(C#N)c1nc2ccccc2nc1N1CCN(Cc2ccccc2)CC1 (stereo not drawn) | 9 | 8 | 25 | 23 | 23 | 25 | ·
CC1CN(C(=O)CCC(=O)N2CCOCC2)c2ccccc2O1 (stereo not drawn) | 1 | 10 | -9 | 10 | -5 | -18 | ·
OC1(c2ccc(OC(F)F)cc2)CSC(=Nc2cccnc2)N1C1CC1 (stereo not drawn) | 0 | 3 | -1 | 19 | -10 | 41* | 24
NC(=O)c1ccc(N2CCN(c3ccccc3F)CC2)c([N+](=O)[O-])c1 | -2 | -7 | -11 | -2 | 15 | 24 | ·
CC1=Nc2ccccc2/C1=C/c1nc(-c2ccc(C)s2)oc1O | 31 | 17 | 33 | -9 | 23 | 28 | ·
Cc1ccccc1OCc1nnc(SCC(=O)NC2CCCCC2)o1 | -11 | 16 | 17 | -10 | 16 | 9 | ·
CCc1ccc([C@@H]2CC=C(C(=O)O)[C@H](c3ccccc3F)N2S(=O)(=O)c2ccc(C)cc2)cc1 | · | · | -1 | -17 | -13 | 41* | 11
COc1ccc2nc(C)cc(N3CCN(S(=O)(=O)c4ccccc4F)CC3)c2c1 | · | · | 47 | · | 30 | 40* | 21
CC(C)Sc1oc(-c2ccco2)nc1S(=O)(=O)c1ccccc1 | -1 | -63 | 49 | -9 | 30 | 41* | 30
CCOC(=O)c1ccc(NC(=O)Cn2ncc(Cl)c(Cl)c2=O)cc1 | 2 | 20 | 31 | -15 | 31 | 40* | 18
COc1ccc(N(C)S(=O)(=O)c2cccc(C(=O)Nc3nc4ccccc4[nH]3)c2)cc1 | 24 | 12 | 35 | 0 | 38 | 41* | 27
COc1c(C)cc(C(=O)C2CCCN(C(=O)c3csc(C)n3)C2)cc1C (stereo not drawn) | -2 | 8 | 2 | -21 | 2 | -4 | ·
COc1ccc(C(=O)Nc2ccc(Cl)c(S(=O)(=O)Nc3ccccc3OC)c2)cc1 | 15 | 29 | 44 | -22 | 16 | 41* | 28
Cc1ccc(N=Cc2c(O)n(-c3ccc4c(c3)OCO4)c(=O)c3ccccc23)cc1 | 2 | 5 | 14 | -22 | 11 | 6 | ·
Cc1cccc(Nc2nc(N)nc(-c3oc4ccccc4c3C)n2)c1 | 35 | 6 | 41 | 23 | 15 | 42* | 10
Cc1cccc(NC(=O)CCN2CCC(C(N)=O)CC2)c1 | 0 | 13 | 10 | -15 | -1 | -8 | ·
Cc1cc(Nc2ccccc2)nn1C(=O)c1ccc(Br)cc1 | 50* | -1 | 21 | -15 | 6 | 53* | 29
O=C(Nc1cccc(-c2nn[nH]n2)c1)c1cccs1 | -4 | 14 | -7 | 28 | -7 | -29 | ·
COc1cccc(C(c2nnnn2Cc2ccco2)N2CCN(Cc3ccccc3)CC2)c1OC (stereo not drawn) | -1 | -4 | 20 | 18 | 5 | 27 | ·
CCOc1ccc(N2C(=O)C3C(c4ccccc4)=NN(c4ccccc4)C3C2=O)cc1 (stereo not drawn) | 22 | 16 | 4 | 11 | 23 | 25 | ·
SMILES | SKKanGAS inh | NALP1 inh | tim23-1 inh | PfHsp90 set2 | TIM10 inh | tim10-1 inh | tim10-1 conf
COc1ccc([C@H]2C=C3CN(C(=O)OC(C)(C)C)S(=O)(=O)[C@H]3C[C@H]2OC(=O)c2ccc(C(F)(F)F)cc2)cc1 | 11 | -4 | 4 | -10 | 10 | 7 | ·
CCOC(=O)C1CCN(C(=O)COC(=O)COc2ccc(Cl)cc2)CC1 | -1 | 6 | 9 | -7 | 4 | -11 | ·
O=C(NC(=S)Nc1ccc(N2CCOCC2)cc1)c1cccc(Cl)c1 | -5 | 24 | 46 | -1 | 22 | 41* | 24
O=C1CCC(=O)O1 | · | · | -2 | · | 7 | -16 | ·
Cc1nn(CCCC(=O)Nc2cc(Oc3ccc(F)cc3)cc([N+](=O)[O-])c2)c(C)c1[N+](=O)[O-] | 14 | 26 | 32 | · | 16 | 41* | 22
C=C1CCC[C@]2(C)C[C@H]3OC(=O)C(CNCC(C)C)[C@H]3CC12 (stereo partly drawn) | -3 | 14 | 31 | 25 | 3 | 42* | 36*
C=C(NS(=O)(=O)c1ccc(C)cc1)C(=O)OC | · | · | 18 | -9 | -9 | -1 | ·
COc1ccc(/C=N/Nc2cc(OC)ncn2)cc1 | 3 | 23 | · | 17 | · | · | ·
CC(C)NC(=O)/C(C#N)=C/c1ccc2c(c1)OCCO2 | 0 | 43 | 30 | 4 | 11 | 43* | 34*
N#Cc1ccccc1Cn1c(=O)n(C2CCCC2)c(=O)c2ccccc21 | 2 | -6 | 41 | -8 | 24 | 46* | 38*
Cc1nc2c(c(=O)n1CCC1=CCCCC1)c1nc3ccccc3nc1n2/N=C/c1ccco1 | 39 | 11 | 4 | -4 | 10 | -6 | ·
Cc1cc(C)c(C)c(S(=O)(=O)N2CCN(C(=O)c3ccco3)CC2)c1C | -3 | · | 34 | · | -8 | 3 | ·
COc1ccc(NC(=O)c2ccc(Cl)c(S(=O)(=O)N3CCc4ccccc4C3)c2)cn1 | 17 | 8 | 15 | 17 | 20 | 47* | 19
Cc1cc(C)cc(N=Cc2[nH]c3ccc(Br)c(Cl)c3c2O)c1 | 11 | 26 | · | 2 | · | · | ·
CC1=CC(C)(C)Nc2ccc(OC(=O)CN3C(=O)c4ccccc4C3=O)cc21 | -2 | 64* | 42 | 15 | 16 | 47* | 32*
CCOC(=O)c1nnn(-c2nonc2-n2cccc2)c1CN1CCC(C)CC1 | ? | 11 | 6 | -8 | 9 | 39 | ·
NS(=O)(=O)c1ccc(CNc2ccc3ccccc3n2)cc1 | 5 | 19 | -2 | 13 | 11 | 3 | ·
Cc1cc(C(=O)C(C)OC(=O)c2ccc(NC(=O)CC#N)cc2)c(C)n1-c1ccccc1 (stereo not drawn) | 17 | · | 34 | -22 | 26 | 42* | 19
C/C(=N\NC(=O)c1cc(-c2cccs2)nc2ccccc12)c1ccccn1 | 90* | 5 | 40 | 1 | 32 | 67* | 48*

Screens from PubChem BioAssay.
